From PubChem BioAssay AID2685 (National Center for Advancing Translational Sciences (NCATS), 2010)
Hit rate of the full screen: of about 320,000 compounds, about 2,100 (0.66%) were called active. Another 53% or so got no clear call; they are omitted. Calls follow the shape of the dose curve; as a rule, active = well fitted inhibition curve with a large enough effect in the signal ratio, with a control signal flat (not every such curve was filed as active); inconclusive = small, poorly fitted or top-dose-only effect, or effect the other way, or a change in a side signal; inactive = flat fitted curve, though single readings scatter; the % refers to the signal ratio. What follows is part of a selection rich in actives, with near analogues and random picks from the rest.

Assay: qHTS Assay for Lipid Storage Modulators in Drosophila S3 Cells;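 as to cell number change: cells counted by Cell Tracker Red CMTPX staining in the red channel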; as to lipid storage change, negative = inhibition: % is scaled to controls: 0 for no effect and ±100 for the full control effect
Conditions: BODIPY lipid droplet fluorescence, 18-24 h, cells fed with added oleic acid; cell number change: measured here: cell count max response; series mostly up to 46.1 µM
Summary of the method: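 Laser-scanning cytometry quantifies lipid droplet accumulation (500–530 nm total intensity; droplet/cell object ratio) in oleic acid-fed (400 uM added) Drosophila S3 cells treated with a concentration series. 20 uM Triacsin C defined 100% inhibition.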
Potency is read from the fitted curve at half-maximal effect.

Structure (SMILES) | Potency | cell number change [%] | lipid storage change, negative = inhibition
O=S(=O)(Nc1ccc2nc(N3CCOCC3)sc2c1)c1ccc(Cl)cc1 | inactive | -15.7 | 
Cc1cccc(C(=O)O/N=C/c2ccc(Br)cc2)c1 | inactive | 7.42 | 
Cc1ccc([N+](=O)[O-])cc1NC(=O)CCCOc1ccccc1 | inactive | 2.03 | 
COc1ccc(NC(=O)CC2C(=O)N(C)C(=S)N2Cc2ccc3c(c2)OCO3)cc1 (centres undefined) | inactive | 20 | 
CC(=O)c1c(COC(=O)c2ccc(Cl)cc2)nc2ccccc2[n+]1[O-] | inactive | 15.2 | 
COC(=O)c1cn(NC(=O)c2ccncc2)c(=O)c2ccccc12 | inactive | -18.7 | 
CC1CCCN(S(=O)(=O)c2ccc(NC(=O)CNC3CCCC3)cc2)C1 (centres undefined) | inactive | -7.89 | 
Cc1nc(SCC(O)CCl)c([N+](=O)[O-])[nH]1 (centres undefined) | inactive | 21.1 | 
O=CC1=C(N2CCOCC2)/C(=C\c2ccccc2)CC1 | inactive | 1.5 | 
CC(C)(C)c1ccc(NC(=O)Nc2ccc3ccccc3n2)cc1 | inactive | 14.5 | 
Cc1ccc2nc(/C(C#N)=C/c3cn[nH]c3-c3ccc(F)cc3)[nH]c2c1 | inactive | -24.5 | 
COc1ccc(NC(=O)C2CCN(S(=O)(=O)c3cccc4cccnc34)CC2)cc1OC | inactive | -22.5 | 
COC(=O)c1ccccc1NC(=O)c1cccnc1 | inactive | 10.2 | 
O=C(Nc1ccccc1C(=O)O)c1ccc(Cl)c(S(=O)(=O)N2CCOCC2)c1 | inactive | -21 | 
CCC(C)Nc1cc(C)c(C#N)c2nc3ccccc3n12 (centres undefined) | inactive | 5.52 | 
O=C(CN1CCN(S(=O)(=O)c2ccccc2)CC1)Nc1ccnn1C1CCCC1 | inactive | -2.45 | 
CC(OC(=O)C1CC(=O)N(Cc2ccco2)C1)C(=O)Nc1ccc(F)cc1Cl (centres undefined) | inactive | -0.141 | 
N#Cc1ccccc1OCC(=O)Nc1ccc2c(c1)OCCCO2 | inactive | 0.833 | 
COc1ccc(NC(=O)CN2CCC(C(=O)c3ccc(F)cc3)CC2)c(OC)c1 | inactive | -0.87 | 
Cn1ccsc1=NC(=O)c1cccc(OC(F)F)c1 | inactive | -7.04 | 
COc1cc(NC(=O)CCc2nnc3ccc(N4CCN(C)CC4)nn23)cc(OC)c1 | inactive | -14.7 | 
O=C(COC(=O)c1ccc(Br)o1)NCCc1ccccc1 | inactive | 14.1 | 
Cc1noc(C)c1COc1ccccc1C(=O)N(C)Cc1ccc(F)cc1 |  | -12.5 | 19.1% [at 0.0737 µM] (inactive)
COc1cccc(NS(=O)(=O)c2ccc(-n3cccn3)cc2)c1 | 0.0517 µM (active) | -7.08 | 

Structure (SMILES) | Potency | cell number change [%] | lipid storage change, negative = inhibition
COc1cc(C(=O)NCCOc2ccccc2)cc(OC)c1OC | inactive | -10.6 | 
Cc1ccc(/C=N/NC(=O)Cc2c(F)cccc2Cl)s1 | inactive | 13.4 | 
CC1CN2C(c3ccc(Cl)cc3)=CSC2=N1 (centres undefined) | inactive | 15.5 | 
C/C(=N\NC(=O)CCc1ccc(S(=O)(=O)N2CCOCC2)cc1)c1ccc(OC(F)F)cc1 | 11.6 µM (active) | -28.6 | 
O=C(OCc1cc(Cl)ccc1OC(F)F)c1cccnc1 | inactive | 13.9 | 
CCOc1ccc(S(=O)(=O)N2CCC(C(=O)N3CCN(Cc4ccccc4)CC3)CC2)cc1 | inactive | -0.232 | 
COc1ccc(NC(=O)CSCc2cc(=O)n3c(C)csc3n2)cc1 | inactive | 4.18 | 
CN(C)S(=O)(=O)c1cc(NC(=O)COC(=O)CCc2ccccc2)ccc1Cl | inactive | 11.3 | 
CC(=O)c1nn(-c2cccc(Br)c2)cc1C(=O)c1ccc2ccccc2c1 | 5.17 µM (active) | -7.14 | 
CC(C)(C)n1nc2c(c1NC(=O)c1ccco1)CS(=O)C2 (centres undefined) | 29.1 µM (active) | -3.33 | 
O=C(C1=C(O)C(=O)N(CC2CCCO2)C1c1ccccc1Cl)c1ccco1 (centres undefined) | 6.51 µM (active) | -3.95 | 
CCOC(=O)C1=C(C)N=C2SCCC(=O)N2C1c1cccs1 (centres undefined) | inactive | -2.29 | 
CS(=O)(=O)N(CC(=O)N/N=C/c1ccco1)c1ccccc1Br | inactive | 2.71 | 
CCO[C@H]1OC(C(=O)N2CCN(Cc3ccccc3)CC2)=C[C@@H](C2CCCCC2)[C@@H]1CCCO | 20.6 µM (active) | -29.1 | 
COc1ccc(S(=O)(=O)N2CCC(C(=O)NCC3CCCO3)CC2)cc1 (centres undefined) | inactive |  | 
O=C(Cn1cc(S(=O)(=O)Cc2ccccc2F)c2ccccc21)N1CCOCC1 | inactive | 9.64 | 
Clc1cccc(Cl)c1NC1=NCCC1 | inactive | 6.79 | 
CC[C@H](C)[C@H](NC(N)=O)C(=O)Nc1ccc(S(=O)(=O)NC(C)C)cc1 | inactive | 3.97 | 
COC(=O)COc1coc(CN2CCN(c3cccc(Cl)c3)CC2)cc1=O | inactive | 12.5 | 
Cc1ccc(N(C(=O)CCC(=O)Nc2cc(C)on2)C(C(=O)NC2CCCC2)c2ccccc2)cc1 (centres undefined) | inactive | -13.1 | 
COc1ccc(C2=CC(=O)C[C@H](c3ccc(F)cc3)C2)cc1OC | inactive | -2.7 | 
CC1(C)CC(CC(=O)O)CC(C)(C)N1 | inactive | 0.961 | 
COc1ccc(C(=O)NC2CCCCCC2)cc1S(=O)(=O)Nc1ccc(Br)cc1 | inactive | -11.3 | 
O=C(O)c1oc2ccc(Br)cc2c1-n1cccc1 | inactive |  | 

Structure (SMILES) | Potency | cell number change [%] | lipid storage change, negative = inhibition
COc1cc(/C=C2\C(=N)N3N=CSC3=NC2=O)ccc1OS(=O)(=O)c1ccccc1 | 2.06 µM (active) | -21.2 | 
O=c1c2ccccc2nnn1CCN1CCOCC1 | inactive | -18.2 | 
CCc1cc(C(=O)OC)c(NC(=O)CN2CCN(C(=O)c3ccco3)CC2)s1 | inactive | 13.8 | 
CCCCSCCCNC(=S)Nc1ccccc1C | inactive | -6.21 | 
O=C(NNc1nc2c(F)cccc2s1)C1COc2ccccc2O1 (centres undefined) | inactive |  | 
COc1ccc(N2CCN(C(=O)CCNS(=O)(=O)c3cc(Br)cnc3N)CC2)cc1 | inactive |  | 
COCCCNC(=S)N(Cc1ccccc1)Cc1ccccc1 | inactive | -0.836 | 
CCn1cc(CNC(=O)c2ccc(OC3CCN(Cc4ccccn4)CC3)cc2)cn1 | 3.66 µM (active) | -18.8 | 
C[C@H](NC(=O)c1nc[nH]c1C(=O)N[C@@H](Cc1ccccc1)C(=O)OC(C)(C)C)C(=O)OCc1ccccc1 | 14.6 µM (active) | 26.3 | 
CSc1ccc(NC(=O)N2CCN(c3nc4ccccc4s3)CC2)cc1 | inactive |  | 
Cc1cnc(C(=O)N2CCCC(C(=O)c3cccc(OC(C)C)c3)C2)cn1 (centres undefined) | inactive | -12.5 | 
O=C(N/N=C/c1ccco1)c1cc(-c2ccccc2)nc2ccccc12 | 29.1 µM (active) | -7.31 | 
CCOc1ccc(-n2c(SCC(=O)NCc3ccco3)nnc2-c2c[nH]c3ccccc23)cc1 | inactive |  | 
CCn1cc(C(=O)NCC(OC)OC)c(=O)c2cc(S(=O)(=O)N3CCOCC3)ccc21 | inactive |  | 
CCC(C)n1[nH]c(=O)cc1N (centres undefined) | inactive | 5.9 | 
COc1ccc(NC2CCCN(C(=O)CSc3ccccc3)C2)cc1 (centres undefined) | inactive | 3.54 | 
Cc1ccc(C(=O)Nc2cccc(C(=O)NC3CCCC3)c2)cc1 | 14.6 µM (active) | 21.4 | 
Cc1csc(NC(=O)c2ccccc2)n1 | inactive | 23.7 | 
Cc1nnc(-c2ccc(Oc3ccc(Br)cc3)c([N+](=O)[O-])c2)o1 | inactive | 2.33 | 
COc1cc(NC(=S)NCc2cccnc2)cc(OC)c1OC | inactive | 5.48 | 
C[n+]1ccc(/C=C/c2c[nH]c3ccccc23)cc1 | 4.11 µM (active) | 5.59 | 
CC1(C)C(C=C(Cl)Cl)C1C(=O)N(Cc1ccccc1Cl)C1CCS(=O)(=O)C1 (centres undefined) | inactive | -19.9 | 
Cc1c(C)c(C)c(S(=O)(=O)NCCC(=O)N2CCN(Cc3ccc(C#N)cc3)CC2)c(C)c1C | inactive | 10.7 | 
CCCOc1cccc(C2/C(=C(\O)c3ccc4c(c3)OCCO4)C(=O)C(=O)N2CCCn2ccnc2)c1 (centres undefined) | inactive | -8.73 | 

Structure (SMILES) | Potency | cell number change [%] | lipid storage change, negative = inhibition
CC(C)NS(=O)(=O)c1ccc(CCC(=O)NCc2ccccn2)cc1 | inactive | 6.74 | 
COc1ccccc1NC(=O)C1CCCN(S(=O)(=O)c2ccc(-n3cnnn3)cc2)C1 (centres undefined) | inactive | -7.69 | 
CCc1ccc(-c2cc(C)no2)cc1S(=O)(=O)Nc1ccccn1 | inactive | -19.5 | 
O=C(c1cccs1)N1CCC(c2nc3c(nnn3Cc3cccc(Cl)c3)c(=O)[nH]2)CC1 | inactive | -4.62 | 
Cc1ccc(-n2c(SCC(=O)O)nc3sc4c(c3c2=O)CCCC4)cc1 | inactive | 9.08 | 
COc1ccc(CCNS(=O)(=O)c2ccc(Br)cc2)cc1OC | inactive | -6.93 | 
COc1cc(CNCCSc2nnnn2C)cc(Br)c1OCc1ccccc1 | inactive | -4.04 | 
Cc1cccc([C@@H]2[C@@H]3C(=O)N(Cc4ccccc4)C(=O)[C@@H]3[C@]3(C)C(=O)N(c4cccc(Cl)c4)C(=O)N23)c1 | inactive | -9.71 | 
Cc1cc(-c2ccc(Cl)cc2Cl)c(C#N)c(=O)[nH]1 | inactive |  | 
CC(C)c1cc(C(=O)O)c2cnn(C(C)C)c2n1 | inactive | -20.5 | 
CCOc1ccc(NC(=O)C2CCN(S(=O)(=O)c3ccc4c(c3)NC(=O)C(C)S4)CC2)cc1 (centres undefined) | 1.03 µM (active) |  | 
CCC(C(=O)NC1CCCC1)N(Cc1ccccc1Cl)C(=O)c1snc(C(N)=O)c1N (centres undefined) | 0.58 µM (active) | -3.04 | 
O=C1Nc2ccc(Br)cc2C1(O)c1ccccc1 (centres undefined) | inactive | 20.9 | 
COc1ccc(OC)c(NC(=O)CCN2CCCCC2)c1 | inactive | -3.94 | 
CSc1ncccc1C(=O)Nc1cccc(S(=O)(=O)N2CCCCC2)c1 | 16.4 µM (active) | 0.775 | 
COc1ccccc1CNC(=O)COC(=O)c1ccc(C)s1 | 8.2 µM (active) | 8.78 | 
COc1ccccc1NC(=O)C(C/C=C(/C)Cl)C(C)=O (centres undefined) | inactive | 12.3 | 
O=C(O)CSC1c2ccccc2C(=O)N1Cc1ccccc1 (centres undefined) | inactive | -11.8 | 
COc1cn(-c2ccccc2)nc1C(=O)Nc1ccccc1 | 0.92 µM (active) | 5.86 | 
CN1CCN(NC(=O)c2ccc(S(=O)(=O)N3CC4(C)CC3CC(C)(C)C4)cc2)CC1 (centres undefined) | inactive | 3.86 | 
O=C(NCc1ccccn1)C1CCN(S(=O)(=O)c2cnc[nH]2)CC1 | inactive | -2.16 | 
CCO[C@@H]1OC(C(=O)N2CCN(Cc3ccc4c(c3)OCO4)CC2)=C[C@H](c2csc3ccccc23)[C@H]1CCCO | inactive | -13 | 
